Publication PMC4336329 (PLoS ONE, 2015)
Among all 310,000 compounds or so, about 14,000 (4.5%) showed an effect of 50% or more. Effects have a minus sign here. For the sample, strong results were picked, then their nearest neighbours and some compounds at random.

Biological target: human ether-à-go-go-related gene (hERG) potassium channel (human, UniProt Q12809)
Assay: primary screen, population patch clamp on CHO cells stably expressing hERG; higher = less effect of the substance
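Also: peak tail current of the secondary pulse compared with the same well before compound.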

human ether-à-go-go-related gene (hERG) potassium channel, sequence (Q12809 whole entry, looked up): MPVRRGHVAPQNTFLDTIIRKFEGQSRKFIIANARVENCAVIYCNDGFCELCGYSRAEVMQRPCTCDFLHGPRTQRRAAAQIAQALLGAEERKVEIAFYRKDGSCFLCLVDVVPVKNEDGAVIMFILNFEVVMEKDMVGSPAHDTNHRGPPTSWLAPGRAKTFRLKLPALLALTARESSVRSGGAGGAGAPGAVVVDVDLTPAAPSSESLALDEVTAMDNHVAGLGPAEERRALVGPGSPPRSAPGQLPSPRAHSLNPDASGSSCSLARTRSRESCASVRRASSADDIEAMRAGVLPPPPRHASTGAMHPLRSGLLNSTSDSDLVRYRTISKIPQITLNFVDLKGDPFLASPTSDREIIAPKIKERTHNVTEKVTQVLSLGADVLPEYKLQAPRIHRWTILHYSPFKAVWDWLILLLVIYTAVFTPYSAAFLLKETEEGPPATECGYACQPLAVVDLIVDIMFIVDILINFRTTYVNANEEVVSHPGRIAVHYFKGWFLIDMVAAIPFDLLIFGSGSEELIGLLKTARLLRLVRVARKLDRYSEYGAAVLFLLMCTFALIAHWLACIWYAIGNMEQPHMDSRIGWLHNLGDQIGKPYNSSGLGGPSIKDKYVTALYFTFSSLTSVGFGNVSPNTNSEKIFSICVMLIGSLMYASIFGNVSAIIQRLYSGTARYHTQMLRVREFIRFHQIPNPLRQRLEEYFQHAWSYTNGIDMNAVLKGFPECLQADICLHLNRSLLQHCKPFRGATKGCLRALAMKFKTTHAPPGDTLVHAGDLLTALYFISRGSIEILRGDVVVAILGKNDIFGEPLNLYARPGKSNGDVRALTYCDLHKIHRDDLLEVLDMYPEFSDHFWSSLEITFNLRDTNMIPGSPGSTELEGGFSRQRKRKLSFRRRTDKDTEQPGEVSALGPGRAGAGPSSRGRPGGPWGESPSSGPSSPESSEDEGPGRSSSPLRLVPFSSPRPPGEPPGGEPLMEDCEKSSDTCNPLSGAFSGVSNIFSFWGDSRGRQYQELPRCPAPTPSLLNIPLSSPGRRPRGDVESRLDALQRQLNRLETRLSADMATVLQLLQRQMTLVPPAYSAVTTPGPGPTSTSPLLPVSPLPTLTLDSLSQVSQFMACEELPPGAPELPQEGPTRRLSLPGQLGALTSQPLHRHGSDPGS

SMILES | hERG current change (%, negative = inhibition) at 10uM
CCCOc1ccc(C(=O)NNC(=S)NC(=O)c2ccccc2)cc1 | 23.4%
N#C/C(=C\c1ccc(C#N)cc1)C(=O)N1CCCC1 | 7.75%
CCOC(=O)c1oc2ccccc2c1CN1CC(C)OC(C)C1 (centres unmarked) | -0.576%
O=C(CNC(=O)Cc1ccccc1)NCC(=O)OCc1ccc(C(=O)c2ccccc2)cc1 | -5.33%
CCSc1ccc2nnc(-c3cccc(F)c3)n2n1 | -33.6%
FC(F)(F)c1cccc(N2Cc3ccccc3C2)c1 | 6.28%
CN1CCN(S(=O)(=O)c2ccc3c4c(cccc24)C(=O)N3)CC1 | -0.59%
CCCCCc1c(O)c2ccccc2[nH]c1=O | 7.97%
O=C(Nc1ccccc1N1CCN(C(=O)c2ccc(Cl)cc2)CC1)c1cccc([N+](=O)[O-])c1 | -75%
O=C(Cn1ccc(NC(=O)OCc2ccccc2)nc1=O)NCCCn1ccnc1 | 6.72%
COc1cccc(C(=O)NCCS(=O)(=O)NCc2cccnc2)c1 | 8.66%
CC(NC(=O)CCNC(=O)c1ccc(Br)cc1)c1ccc(S(N)(=O)=O)cc1 (centres unmarked) | 15.3%
COc1ccc(CCNC(=O)COc2ccc(N(C)S(=O)(=O)c3ccc(C)cc3)cc2)cc1 | 6.95%
COc1ccc(C(CNC(=O)c2cccc(S(=O)(=O)N3CCCCC3)c2)N2CCCC2)cc1 (centres unmarked) | -43.8%
CC1CCN(c2ccccc2NC(=O)c2ccc([N+](=O)[O-])o2)CC1 | 25%
O=C(c1cc2ccccc2o1)N1CCN(C/C=C/c2ccccc2)CC1 | -62.2%
CC(C)Cc1ccc(C(C)C(=O)Nc2nccs2)cc1 (centres unmarked) | -1.33%
O=c1cc(CSc2ccccc2)[nH]c2ccccc12 | 8.17%
COc1ccc(NC(=O)C2(c3ccc(NC(=O)c4ccc(OC)cc4)cc3)CCCC2)cc1 | -9.88%
Cc1ccc(-n2nc3c(N4CCC(C(=O)N5CCC(C(N)=O)CC5)CC4)nnc(C)c3c2C)cc1 | 12%
O=C(NCCN1CCOCC1)c1cnn2c(-c3ccccc3)cc(-c3ccccc3)nc12 | -72.5%
Cc1cc(C(=O)N2CCN(c3ccc([N+](=O)[O-])cc3)CC2)co1 | -75.5%

SMILES | hERG current change (%, negative = inhibition) at 10uM
c1cnc(NCCNc2ncccn2)nc1 | 9.05%
COc1ccc(CN2CC=C(c3ccc(F)cc3)CC2)cc1Br | -11.7%
CCOC(=O)c1sc2nc(NC(=O)C(C)(C)C)sc2c1C | -11.7%
CCN(CC)S(=O)(=O)c1ccc(C(=O)NCCc2ccccn2)cc1 | 10.8%
C[C@]12C=CC(=O)C=C1CC[C@@H]1[C@@H]2[C@@H](O)C[C@@]2(C)[C@H]1CC[C@]2(O)C(=O)COC(=O)CCC(=O)NCCc1ccc(O)cc1 | 12.8%
Cc1cc(N/N=C/c2ccc(O)cc2O)c2ccccc2n1 | 4.97%
O=C(NCc1ccon1)c1ccc(OC2CCN(CCc3ccccc3)CC2)cc1 | -66.6%
O=C(Nc1cnn(Cc2ccc(F)cc2)c1)c1cnccn1 | -3.09%
CC(=O)NC(Cc1c[nH]c2ccccc12)C(=O)NCc1ccco1 (centres unmarked) | 12.5%
COc1cc(/C=C2/C(=O)ON=C2C)ccc1OCc1ccccc1F | 2.22%
O=C(NC(=S)Nc1ccc(CN2CCOCC2)cc1)c1ccc(-c2cccc(Cl)c2)o1 | 7.11%
N=C1c2ccccc2CN1c1ccc(S(=O)(=O)N2CCCCC2)cc1 | -62.5%
CCCC(C)NC(=O)c1sc2nc3n(c(=O)c2c1C)CCC3 (centres unmarked) | -6.29%
O=C(COC(=O)c1ccc(Cl)c(S(=O)(=O)NCc2ccccc2)c1)NCC1CCCO1 (centres unmarked) | -53%
Cc1ccc(NC(=O)CN2CCOCC2)c(Br)c1 | -9.76%
CCC1C=C(c2ccccc2)C=CN=C1N(CC)CC (centres unmarked) | -61.6%
N#Cc1cc(-c2ccccc2)nc(N2CCNCC2)n1 | -11.3%
C=C(C)Cn1c(C2CC(=O)N(c3ccccc3F)C2)nc2ccccc21 (centres unmarked) | -27%
CCCN(CCC)CCCNC(=O)c1ccc(CS(=O)(=O)c2c(Cl)cccc2Cl)o1 | -73.1%
CCC1(c2ccccc2)NC(=O)N(CC(=O)Nc2ccc(Cl)c(S(=O)(=O)N3CCCCC3)c2)C1=O (centres unmarked) | 12.4%
Cc1sc2ncnc(NCc3ccco3)c2c1C | -16.3%
COCCCNC(=S)N1CCN(c2ccccc2)CC1 | 12.9%

SMILES | hERG current change (%, negative = inhibition) at 10uM
CCCN1C2CCCC1CC(NC(=O)c1cccc([N+](=O)[O-])c1)C2 (centres unmarked) | -36.8%
O=C1C2C3C=CC(C2C(=O)N1c1ccc(O)cc1)C1C2C(=O)N(c4ccc(O)cc4)C(=O)C2C31 (centres unmarked) | -10.7%
O=C(c1cc(F)ccc1F)N1CCC(N2CCC(C(=O)N3CCCC3)CC2)CC1 | 6.92%
O=C(CCCSc1nc2ccccc2[nH]1)Nc1nnc(C2CC2)s1 | -1.62%
Cc1cccc(N2CCN(C(C)C(=O)N3CCc4ccccc43)CC2)c1C (centres unmarked) | 17%
O=C(CSc1nncn1-c1cccnc1)N(c1ccccc1)c1ccccc1 | 4.28%
O=C(Nc1nc2ccc(F)cc2s1)C1CC(=O)N(c2ccc3c(c2)OCCO3)C1 (centres unmarked) | -8.48%
O=C(Nc1ccccn1)C1CCN(S(=O)(=O)c2ccc3c(c2)OCCO3)CC1 | -11.5%
Cc1nc2ncnn2c(N2CCC(C(=O)NC3CCCC3)CC2)c1Cc1ccccc1 | -57.4%
Cc1ccc2[nH]c(=O)c(-c3nc4ccccn4c3NCc3ccco3)cc2c1 | -12.3%
COc1ccc(C(=O)C[n+]2cc(Br)cc3ccccc32)cc1[N+](=O)[O-].[Br-] | -66.3%
N=c1c(S(=O)(=O)c2ccccc2)cc2c(=O)n3ccccc3nc2n1Cc1cccnc1 | -59.2%
c1ccc2c(c1)CCCC2NC1=NCCC1 (centres unmarked) | -2.53%
COC1CCN(C(=O)CC2C(=O)NCCN2CC(C)(C)C)CC1 (centres unmarked) | 18.5%
COc1ccc(N2CCN(CC(O)COc3cc(C)cc(C)c3)CC2)cc1.Cl (centres unmarked) | -48.8%
Cn1c2ccccc2c2ncn(CCCN3CCOCC3)c(=O)c21 | -16.6%
C[N+]1(CCCCSc2ccc(O)cc2)CCCCC1.[I-] | -51.7%
CCOC(=O)c1c(NCC(C)C)c2ccccc2[nH]c1=O | -1.01%
Cc1ccc(NC(=S)NCC2CCN(C(C)c3ccccc3)C2)cc1 (centres unmarked) | -57.5%
O=C(COC(=O)c1cc([N+](=O)[O-])ccc1N1CCOCC1)NC1CCCCC1 | -30.7%
CCOC(=O)C1CCN(C(=S)NC2CC3C=CC2C3)CC1 (centres unmarked) | -54.3%
CSc1ccc(CN(C)C(=O)CSCC(=O)Nc2cc(C)on2)cc1 | 6.59%

SMILES | hERG current change (%, negative = inhibition) at 10uM
CCOc1ccc(NC(=O)CN(C)C(=O)c2ccc(N3CCCCC3)c([N+](=O)[O-])c2)cc1OCC | -57.6%
CCOc1ccc(S(=O)(=O)n2nnc3ccccc32)cc1C | 14.6%
COc1ccc(CN2CCNC(=O)C2CC(=O)NCC2CCOCC2)c(C)c1C (centres unmarked) | -19.6%
O=C(COC(=O)c1ccc[nH]c1=O)NC1CCCCCC1 | 46.2%
c1ccc(-c2nnc3ccc(N4CCC5(CC4)OCCO5)nn23)cc1 | -46.8%
Cn1sc(NC(=O)c2ccc(Cl)cc2)nc1=O | 7.93%
S=C(Nc1ccc(Cl)cc1Cl)N1CCOCC1 | 11.1%
O=C(N/N=C/c1cccc([N+](=O)[O-])c1)c1ccc2c(c1)OCCO2 | 7.63%
Br.CN1C(c2ccc(F)cc2)=CS/C1=C(/C#N)c1nnc(N2CCOCC2)n1-c1ccccc1 | -23.8%
O=C(CCn1c(=O)oc2ccc(Cl)cc21)N1CCN(c2ccccc2)CC1 | -33.8%
O=S(=O)(c1ccccc1)c1ncc(C(F)(F)F)cc1O | 9%
CN1C(C(=O)NCc2cccc(C(F)(F)F)c2)CC2Cn3c(nc4ccccc43)C21 (centres unmarked) | -47.4%
CC(C)C(=O)Nc1ccc(NC(=O)c2ccc(COc3ccccc3)cc2)cc1 | 16.3%
C=CCN(c1nc(C)cc(OC)n1)S(=O)(=O)c1ccccc1 | -2.09%
Cn1nc(C(=O)N2CCN(c3cccc(Cl)c3)CC2)c2c1-c1ccccc1S(=O)(=O)C2 | -53.4%
CC(C)n1c(SCC(=O)Nc2nc3c(s2)CCCC3)nc2c1c(=O)n(C)c(=O)n2C | -59.2%
COc1ccc(Cl)cc1NC(=O)c1cc(-c2ccc(C)cc2O)n[nH]1 | 15.9%
COc1cc(CNC2CCCC2)cc(Cl)c1OCc1ccccc1F.Cl | -1.44%
Cc1cccc(N(C(=O)CNC(=O)c2cccs2)C(C(=O)NC2CCCC2)c2cccnc2)c1 (centres unmarked) | 1.66%
N#Cc1ccc(N2CCN(c3ccc(F)cc3)CC2)cc1 | -16.9%
